# KB-V1 MDR tox: kills drug-selected multidrug resistant KB-V1 cells; KB-V1 MDR cells viability, CellTiter-Glo, 72 h; AID 1347076; 400,000 tested, 3.4% active; Potency, µM (top dose mostly 46.1 µM), usual class: cytotoxic; further: on the % scale 0 is the no-effect control and ±100 the full control effect; nearly all actives have a fitted effect of over 60% in size
#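 Readout: CellTiter-Glo luminescence, 10 min after addition. Cells: KB-V1 MDR subline, 72 h at 37 degrees C with compound. Analysis: corrected, normalized data fitted to concentration-effect curves.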
# ELG1 DNA repair: blocks ELG1-dependent DNA repair in HEK293T cells; HEK293T ELG1-luciferase reporter, luminescence, 16 h; DNA damage induced by 5-fluorouridine; Potency, µM (series often up to 46.1 µM), for inactives: top-dose activity change, negative = inhibition, actives largely listed as inhibitors; 330,000 tested, 2.3% active; AID 504467; further: on the % scale 0 is the no-effect control and ±100 the full control effect; nearly all actives have a fitted effect of over 55% in size
#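 Step one: seed 2,000 cells per well. Step two: pin-transfer compound or DMSO alongside 5-fluorouridine. Step three: incubate 16 hr, 37 °C, 5% CO2. Step four: add ONE-Glo, wait 30 min, read luminescence.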
# MCF10A rereplic: induces DNA re-replication in MCF 10a normal breast cells. MCF 10A DNA re-replication, Hoechst nuclear intensity, 48 h. Potency, µM (top dose mostly 46.1 µM), inactives show at the top dose activity, positive = re-replication, most hits filed as activators. 350,000 tested, 2.9% active; further: % of control where 0% means no effect; nearly all actives have a fitted effect of over 50% in size
# KB-3-1 cytotox: KB-3-1 parental cell cytotoxicity | KB-3-1 viability, CellTiter-Glo ATP luminescence, 72 h | Potency, µM (series often up to 46.1 µM), actives largely listed as cytotoxic | 400,000 tested, 1.4% active | AID 1347075; further: on the % scale 0 is the no-effect control and ±100 the full control effect; nearly all actives have a fitted effect of over 60% in size
#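 Cells are dispensed, compounds pinned in, plates held at 37 °C for 72 h, then CellTiter-Glo is added and luminescence read after 10 minutes. Cell line: parental KB-3-1 in phenol-red-free DMEM, 10% FBS.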
# SW480 rerep: DNA re-replication induction in SW480 cells | SW480 DNA re-replication, Hoechst DNA content imaging, 48 h | Potency, µM (titrated, usually from 46.1 µM), inactives show at the top dose re-replication activation, actives largely listed as activators | 340,000 tested, 1.8% active | AID 624297; further: % of control where 0% means no effect; nearly all actives have a fitted effect of over 55% in size
#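 Image-based DNA-content assay: after two days of treatment, nuclei were labelled with the DNA dye Hoechst and imaged, and hits were compounds raising the count of nuclei showing high fluorescence intensity.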
# Active calls of the source: *; i = inactive; ? = inconclusive; nt = no result shown. Sampled rows, rich in hits. Any-hit rate of the full collection: about 8.2%. The call rests on the fitted dose curve; in most records, active means well fitted curve in the direction sought with a large enough effect; inconclusive means small, poorly fitted or top-dose-only effect, or another doubt; inactive means no such curve, though single readings can be large; an effect the other way counts as inactive or inconclusive. Potency means the concentration at half of the fitted maximal effect.
SMILES,KB-V1 MDR tox,ELG1 DNA repair,MCF10A rereplic,KB-3-1 cytotox,SW480 rerep
Nc1cc(-c2ccc(Br)cc2)[nH]n1,i,13µM*,?,i,?
COC(=O)c1ccc(NC(=S)NC(=O)c2c(Cl)cnn2C)cc1,i,1%,1%,i,-4%
CCSc1nnc(NC(=O)CSc2nc3c(c(=O)n2CC)SC(C)C3)s1 (centres undefined),2.6µM*,?,10%,6.5µM*,-2%
O=S(=O)(c1ccc2nc(Cc3ccccc3)[nH]c2c1)N1CCOCC1,i,-20%,-3%,i,?
COc1cccc2sc(Nc3nc(-c4cc5ccccc5oc4=O)cs3)nc12,8.2µM*,?,1.3µM*,?,5.2µM*
CCN(C(=O)COC(=O)CCOc1ccc(C(C)(C)C)cc1)c1c(N)n(Cc2ccccc2)c(=O)[nH]c1=O,i,nt,23µM*,26µM*,0%
CC(=O)Nc1ccc(S(=O)(=O)Nc2cccc3cccnc23)cc1,?,-6%,0%,i,-4%
CNC(=O)c1[nH]cnc1C(=O)Nc1ccc(OC)cc1,i,?,-5%,i,-5%
CC(=O)N1Cc2cc(C(=O)NCC(F)(F)F)nc(-c3cccc(-c4cc5ccccc5o4)c3)c2[C@@H]1CCO,23µM*,nt,nt,?,nt
CCN(CC)S(=O)(=O)c1ccc(N2CCOCC2)c(NS(=O)(=O)c2ccc(Cl)s2)c1,i,nt,nt,i,nt
CN(Cc1ccccc1)C(=O)[C@@H]1CCCN1C(=O)[C@@H]1CCCN1C(=O)c1cccs1,i,nt,nt,i,nt
Cc1cccc(C(O)c2ncc(-c3ccc(Cl)cc3)[nH]2)c1C (centres undefined),i,nt,nt,i,nt
Cc1ccc(NC(=O)c2oc3ccccc3c2COC(C)C)cc1S(=O)(=O)N1CCOCC1,?,18µM*,?,?,2%
Cc1ccc(C(=O)N2CCCCCC2)cc1S(=O)(=O)Nc1ccccc1,?,?,2%,i,-5%
Cc1cccc(CN2C(=O)CSc3ccc(C(=O)NC4CC4)cc32)c1,?,1%,9%,i,-18%
CN(C)/C=C1\C=Cc2ccccc21,i,nt,nt,i,nt
Cc1cc(C)c(NS(=O)(=O)c2ccccc2)c(C)c1NS(=O)(=O)c1ccccc1,i,nt,10%,i,-3%
Cc1ccc2[nH]cc(CCNC(=O)c3cccnc3)c2c1,i,-19%,21µM*,i,12%
O=C(Nc1nccs1)c1nc(-c2ccccc2)n(-c2ccccc2)n1,i,?,16%,i,-5%
CCOc1ccc(-c2nc3c(C#N)c[nH]n3c2NC2CCCCC2)cc1,i,nt,nt,i,nt
Cc1ccc(C)c(N2CCN(CCCNC(=O)c3ccc4nc(N5CCC(C)CC5)sc4c3)CC2)c1,?,nt,nt,21µM*,nt
COc1ccc(S(=O)(=O)Nc2cc3c(C(C)=O)c(C)oc3c3ccccc23)cc1,2.1µM*,11%,?,2.1µM*,5.2µM*
CC(C)(C)c1ccc(CC(=O)N2CCC2(C)C(=O)NCc2ccc(Cl)cc2)cc1 (centres undefined),21µM*,nt,nt,?,nt
COc1ccc(NC(=O)C23CC4CC(C2)CC(c2ccccc2)(C4)C3)c(OC)c1,15µM*,0%,?,i,?
CCOc1ccc(S(=O)(=O)Nc2ccc(O)c(Sc3ncn[nH]3)c2)cc1,i,?,11%,i,-2%
SMILES,KB-V1 MDR tox,ELG1 DNA repair,MCF10A rereplic,KB-3-1 cytotox,SW480 rerep
CC1(C(=O)O)CCCN1C(=O)c1cccc2ccccc12 (centres undefined),i,nt,nt,i,nt
COc1ccccc1N1CCN(S(=O)(=O)CCNC(=O)c2cc(OC)c(OC)c(OC)c2)CC1,i,?,?,6.5µM*,?
COc1ccc(S(=O)(=O)Nc2cccc(N(C)S(C)(=O)=O)c2)cc1Br,15µM*,?,1%,i,-2%
CCOc1ncccc1C(=O)NCc1ccc(OC)cc1,13µM*,-9%,?,15µM*,8.2µM*
Cc1sc(NC(=O)c2cc(-c3ccc(Cl)cc3)nc3ccccc23)c(C(N)=O)c1C,i,-5%,18µM*,i,?
CCCSc1nc2sc3c(c2c(=O)n1-c1ccc(C)c(Cl)c1)CCN(C(C)=O)C3,i,nt,nt,i,nt
CCc1ccc(NS(=O)(=O)c2ccc(OC)c(C)c2)cc1,18µM*,-2%,?,i,6%
CCn1c(Cc2ccccc2)nnc1SCC(=O)N1CCCCC1,i,15%,14%,i,-4%
COc1ccc(/C=C/C(=O)c2ccncc2)c2ccccc12,i,4%,12µM*,i,?
O=C(Nc1ccncc1)c1ccc(NS(=O)(=O)c2cccc(F)c2)cc1,?,-21%,?,?,-6%
COc1ccc([C@H]2CC(=O)C=C(c3ccc(OC)c(F)c3)C2)cc1,i,?,-30%,i,-5%
Cc1nc2c(C)cccn2c1/C(O)=C1\C(=O)C(=O)N(CCN(C)C)C1c1cccs1 (centres undefined),i,nt,-1%,i,-4%
COc1ccc(S(=O)(=O)N2CCOC2CNC(=O)C(=O)NCCc2c[nH]c3ccccc23)cc1C (centres undefined),i,26µM*,4%,i,8%
CN(Cc1ccccc1F)c1ncnc2sccc12,i,-14%,5%,i,0%
CCCC(=O)Nc1nc(C)c(-c2csc(Nc3cc(OC)ccc3OC)n2)s1,i,5.2µM*,-1%,i,8%
CCCC(C(=O)Nc1ccc(S(=O)(=O)N2CCOCC2)cc1)c1ccccc1 (centres undefined),i,?,?,i,0.23µM*
CNC(=O)c1ccsc1NC(=O)c1sc2ccccc2c1Cl,i,?,29µM*,i,?
COc1cc2nc(C3CCC3)nc(N3CCN(c4ccccc4OC)CC3)c2cc1OC,7.3µM*,12µM*,?,i,?
O=C(N[C@@H]1C/C=C\C[C@@H](CC(=O)N(CCO)Cc2ccccc2)C(=O)NC[C@H](c2ccccc2)OC1=O)OCC1c2ccccc2-c2ccccc21,?,15µM*,?,?,?
CCOc1ccccc1-c1cc(NC)ncn1,i,nt,nt,i,nt
COc1ccc(Br)cc1CN1CCC(N2CCCC2)CC1,i,-3%,23µM*,i,?
COc1cccc(C(O)c2nc(-c3cccc(F)c3)cs2)c1 (centres undefined),i,nt,nt,i,nt
